Growth data for 40 compounds are collected here from PubChem BioAssay (NCI).

This is part of a sample that, as a whole, favours compounds with a hit. Of some 83,000 tested, about 20% had one in any assay.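 Negative percent growth values reflect cell death: -40 means 40% of the cells present at the start died, and -100 means all died.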 The source made the active and inactive calls.

For this experiment, the system named is SN12C renal. The experiment in a line: NCI-60 one-dose screen, 48 h (100 = growth as untreated, 0 = no growth, -100 = all killed). The settings on record: 10 µM unless noted. As for the experimental part: Growth inhibition of the SN12C human tumor cell line is measured as a screen for anti-cancer activity. Cells are grown in 96 well plates and exposed to the test compound for 48 hours. Compounds are tested at a single concentration, which is 10^-5 M for most compounds. The reported endpoint is percent growth (GI% or GIPRCNT), where numbers from 0 - 100% represent growth inhibition, and numbers from -100% - 0 represent cell death. For example, a value of 40 represents 60% growth inhibition. A value of 0 means no net growth occurred over the course of the experiment. A value of -40 indicates 40% of cells at the beginning of the experiment died by the end of the experiment. A value of -100 means all cells are dead at the end of the experiment.
NCI-60 Human Tumor Cell Lines Screen was performed using the standard one-dose NCI protocol, which is described in more detail at https://dtp.cancer.gov/discovery_development/nci-60/default.htm.
Compounds with GIPRCNT values below 10 were considered active. Activity score was based on GIPRCNT using the following formula: […]
Score is 0 for GIPRCNT values of 100 or above, 50 for GIPRCNT values of 0, and 100 for GIPRCNT values of -100.
For the compound `C/C=C(/C)n1cnc2c(Nc3ccccn3)nc(Cl)nc21`, the growth is 94.1% (inactive).

As to `C#CCNC(=O)[C@]1(C)CCC[C@@]2(C)[C@H]1CC=C1C=C(C(C)C)CC[C@@H]12`, the growth is 96.7% (inactive).

Consider `N#C/C(=C\c1ccc([N+](=O)[O-])cc1)n1nnc2cc(F)c(F)cc21`, for which the growth was 4.63% (active).

Consider `c1ccc2c(c1)CCCc1nnc3nc4ccccc4n3c1-2`, for which the growth was 48% (inactive).

Regarding `Cc1ncc(C(=O)Nc2ccc(CN3CCN(C)CC3)c(C(F)(F)F)c2)cc1C#Cc1cnc(N)c2ncccc12`, the growth is -20.3% (active).

As for `CN1CCN(CCCOc2cccc3nc(Nc4ccc(F)c(F)c4)ccc23)CC1`, the growth is 24.4% (inactive).

Consider `COc1cccc(/C=N/NC(=O)c2ccccc2N2CCCC2)c1O`, for which the growth is 78.8% (inactive).

`Cc1ccc(-c2nc(N3CCNCC3)c3oc(-c4ccc(C)cc4)nc3n2)cc1`: the growth is 50.9% (inactive).

On to `COc1ccc(C#Cc2ccc(=O)oc2-c2cc(OC)c(OC)c(OC)c2)cc1O`, for which the growth is 58% (inactive).

Consider `CC1(C)C(N)=Nc2cc(OCCCN3Cc4ccccc4C3)c(OCC3CC3)cc21`, for which the growth was 84.5% (inactive).

Regarding `CC1C(/C=N/NC(N)=S)C(C#N)(C#N)C1(C#N)C#N` (stereo not given), the growth was 105% (inactive).

Take `N=c1c(S(=O)(=O)c2ccccc2)cc2c(=O)n3ccccc3nc2n1CC1CCCO1` (stereo not given): the growth was 96.8% (inactive).

Consider `Cc1cc(Nc2ccc(C(=O)N3CCCC3)cc2)nc(NCCCNc2ccnc3cc(Cl)ccc23)n1`, for which the growth is 85% (inactive).

In the case of `CC1(C)CC(=O)c2c(nn(-c3ccc(Br)cc3)c2-c2cn(-c3ccccc3)nc2-c2cccnc2)C1`, the growth was 92.7% (inactive).

With `FC(F)(F)Oc1cccc(-c2cnc3ccc(-c4ccncc4)nn23)c1`, the growth is 13.2% (inactive).

Consider `CNC(=O)c1cc(Oc2cccc3nc(NC(=O)Nc4cc(C(F)(F)F)ccc4Cl)ccc23)ccn1`, for which the growth is 93.5% (inactive).

Take `CC(=C(c1ccc(OCCN2CCCCC2)cc1)c1ccc(OCCN2CCCCC2)cc1)c1ccc(Cl)cc1`: the growth is -91.1% (active).

In the case of `[2H]C([2H])([2H])Oc1ccc(F)cc1/C=C/C(=O)/C=C(O)/C=C/c1cc(F)ccc1OC([2H])([2H])[2H]`, the growth was 90.7% (inactive).

For the compound `CC1(C)[C@@H](O[C@@H]2OC[C@@H](O[C@@H]3O[C@H](CO)[C@@H](O)[C@H](O)[C@H]3O[C@@H]3OC[C@@H](O)[C@H](O)[C@H]3O)[C@H](O)[C@H]2O[C@@H]2O[C@H](CO)[C@@H](O)[C@H](O)[C@H]2O)CC[C@]2(C)[C@H]3CC[C@]45OC[C@@]6(CC[C@](C)(C=O)C[C@H]64)[C@H](O)C[C@@]5(C)[C@]3(C)CC[C@@H]12`, the growth was -72.6% (active).

Take `Cc1ccc(/C=C(\C#N)n2nnc3cc(F)c(F)cc32)cc1`: the growth is 2.07% (active).

Take `CCCCNC(=O)Oc1ccc(/C(=C(/C)Cc2ccc(OC)cc2)c2ccc(OCCN3CCCCCC3)cc2)cc1`: the growth is 71% (inactive).

Take `Nc1nc(N)c(N=Nc2ccccc2)c(-c2ccccc2)n1`: the growth is 56% (inactive).

For `C[C@]1(O)CC(=O)[C@]2(O)C3=C(C=C[C@]2(O)C1)C(=O)c1c(O)cccc1C3=O`, the growth was 3.18% (active).

Turning to `O=C1Nc2ccccc2/C1=C/c1cccn1C(=O)c1ccc(Cl)s1`, the growth is 86.2% (inactive).

For the compound `CC(C)(C)n1cc(-c2ccnc(NCCCNS(=O)(=O)c3cccc4ccccc34)c2)c(-c2cccc(F)c2)n1`, the growth is 73.3% (inactive).

`COc1ccc2[nH]cc(-c3nc(-c4c[nH]c5c(Cl)nccc45)cs3)c2c1`: the growth was 56.5% (inactive).

In the case of `O=C(N/N=C/c1cc(Cl)ccc1O)c1ccccc1Nc1ccnc(C(F)(F)F)c1`, the growth is 20.7% (inactive).

As to `COc1cc(NC(=O)c2cncnc2Nc2ccc3c(ccn3Cc3ccccn3)c2)cc(OC)c1`, the growth was 56.2% (inactive).

On to `CC1=C2[C@@H](CC1)[C@]1(C)O[C@@](C3CCCCC3)(C[C@H]1OC(=O)CO)[C@H]2OC(=O)/C=C/c1ccccc1`, for which the growth is 32.1% (inactive).

As to `Cc1ccc(/C=C/C(=O)Nc2ncc(Cc3ccc(F)cc3)s2)o1`, the growth was 66.3% (inactive).

On to `CS(=O)(=O)c1nnc(-c2ccccc2)s1`, for which the growth is 105% (inactive).

Consider `COc1ccc(C(=O)/C=C/c2ccc(Cl)cc2)cc1S(=O)(=O)Nc1c(N)nc(SC)[nH]c1=O`, for which the growth was 16.8% (inactive).

Regarding `CC1(C)NCCC[C@]2(C)[C@H]3CC[C@H]4[C@H]5[C@H](C(=O)/C=C/c6cccnc6)CCC[C@]5(CO)CC[C@@]4(C)[C@]3(C)CC[C@@H]12`, the growth was 58.5% (inactive).

As to `CCN(CC)CCN1C(=O)c2c(c(C)c3c(oc4ccc(OC)cc43)c2C)C1=O`, the growth is 92.6% (inactive).

For the compound `COc1ccc(/C=C/C(=O)c2ccc(NC(=O)CSc3nc4c([nH]3)c(=O)n(C)c(=O)n4C)cc2)cc1OC`, the growth was 85.3% (inactive).

As for `COc1ccc(C(O)c2cc3c(N)c(C(=O)Nc4cccc(Cl)c4C)sc3nc2C)cc1` (stereo not given), the growth was 13.6% (inactive).

For `COc1cccc(-c2cc(-c3cccc(Cl)c3)c(C#N)c(=O)[nH]2)c1`, the growth is 85.2% (inactive).

`O=C(CSc1nc(-c2ccccc2)cc(=O)[nH]1)Nc1nc(-c2ccccc2)cs1`: the growth is 102% (inactive).

As to `O=C1/C(=C/c2ccccn2)NC(=S)N1c1ccccc1Cl`, the growth is 58.1% (inactive).

As for `O=C(Nc1ncccc1OCc1ccccc1)NC1CCCCCC1`, the growth was 78.6% (inactive).
